Results filed as inconclusive are left out. Active and inactive are the calls of the source. Unless noted, calls follow the shape of the dose curve; as a rule, active = well fitted curve in the direction sought with a large enough effect; inconclusive = small, poorly fitted or top-dose-only effect, or another doubt; inactive = no such curve, though single readings can be large; an effect the other way counts as inactive or inconclusive.
What was measured:
[1] = AP1 Signaling Pathway (AID 357; active = well fitted curve in either direction with a large enough effect, not every such curve was filed as active;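 also: ME-180 reporter cells stimulated with EGF at its EC50 level; % is scaled to controls: 0 for no effect and ±100 for the full control effect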); conditions: ME-180 AP-1-bla reporter, EGF-induced, beta-lactamase ratio, 5 h
Summary of the method: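 A ratiometric CCF4 readout (405 nm excitation; 460 and 530 nm emission) quantified AP-1-driven beta-lactamase in ME-180 cells after 5 h with compound and EC50 EGF; AC50 values were derived for activators and inhibitors.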

[2] = NFAT Signaling Pathway (AID 444; active = well fitted curve in either direction with a large enough effect, not every such curve was filed as active;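 also: carbachol stimulus at about its EC50 of 1 µM final; % is scaled to controls: 0 for no effect and ±100 for the full control effect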); conditions: Jurkat NFAT-bla M1, carbachol, beta-lactamase ratio, 5 h
Summary of the method: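 Jurkat cells carrying an NFAT-driven β-lactamase reporter and co-transfected muscarinic M1 receptor were treated with compound plus carbachol (1 uM final, an EC50 level) for 5 h at 37 °C. CCF4 loading followed for 1 h at RT; 460/530 nm ratio gave %activity.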

[3] = Stat Signaling Pathway (AID 446; active = well fitted curve in either direction with a large enough effect, not every such curve was filed as active;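 also: ME-180 cervical cancer cells given 40 pM IL-6 alongside compound; SIE-controlled beta-lactamase reporter measured as 460/530 nm FRET emission ratio; % is scaled to controls: 0 for no effect and ±100 for the full control effect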); conditions: ME-180 (cervical carcinoma) SIE beta-lactamase reporter, IL-6 stimulated, 5 h
Summary of the method: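 Emission at 460 and 530 nm (excitation 405 nm) reports SIE-controlled beta-lactamase in ME-180 cells. Cells received compound with 40 pM IL-6 for 5 hrs at 37 C; data scaled between 300 pM IL-6 and 125 nM JAK-inhibitor controls.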

[4] = target: Mitogen-activated protein kinase 10 (Mus musculus) (UniProt Q61831); experiment: JNK3 AlphaScreen Assay (AID 530; active = well fitted curve in either direction with a large enough effect, not every such curve was filed as active;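 also: kinase came from lysate of stimulated human HepG2 cells; signal reports phosphorylation of biotinylated GST-cJun 1-79 at Ser73 with 10 µM ATP; % is scaled to controls: 0 for no effect and ±100 for the full control effect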)
Summary of the method: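 Phosphorylation of biotinylated GST-cJun(1-79) at Ser73 is measured by AlphaScreen proximity luminescence. Enzyme is JNK3 in HepG2 lysates activated with interleukin-1beta and tumor necrosis factor alpha; ATP is 10 uM final.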

[5] = target: 3',5'-cyclic-AMP phosphodiesterase 4B (Homo sapiens) (UniProt Q07343); experiment: qHTS Assay for Inhibitors of PDE-IV (AID 607; active = well fitted activation curve with a large enough effect in the main read-out, with a control signal flat, not every such curve was filed as active; also: % of control where 0% means no effect)
Sequence of 3',5'-cyclic-AMP phosphodiesterase 4B (Homo sapiens) (Q07343 whole entry, looked up): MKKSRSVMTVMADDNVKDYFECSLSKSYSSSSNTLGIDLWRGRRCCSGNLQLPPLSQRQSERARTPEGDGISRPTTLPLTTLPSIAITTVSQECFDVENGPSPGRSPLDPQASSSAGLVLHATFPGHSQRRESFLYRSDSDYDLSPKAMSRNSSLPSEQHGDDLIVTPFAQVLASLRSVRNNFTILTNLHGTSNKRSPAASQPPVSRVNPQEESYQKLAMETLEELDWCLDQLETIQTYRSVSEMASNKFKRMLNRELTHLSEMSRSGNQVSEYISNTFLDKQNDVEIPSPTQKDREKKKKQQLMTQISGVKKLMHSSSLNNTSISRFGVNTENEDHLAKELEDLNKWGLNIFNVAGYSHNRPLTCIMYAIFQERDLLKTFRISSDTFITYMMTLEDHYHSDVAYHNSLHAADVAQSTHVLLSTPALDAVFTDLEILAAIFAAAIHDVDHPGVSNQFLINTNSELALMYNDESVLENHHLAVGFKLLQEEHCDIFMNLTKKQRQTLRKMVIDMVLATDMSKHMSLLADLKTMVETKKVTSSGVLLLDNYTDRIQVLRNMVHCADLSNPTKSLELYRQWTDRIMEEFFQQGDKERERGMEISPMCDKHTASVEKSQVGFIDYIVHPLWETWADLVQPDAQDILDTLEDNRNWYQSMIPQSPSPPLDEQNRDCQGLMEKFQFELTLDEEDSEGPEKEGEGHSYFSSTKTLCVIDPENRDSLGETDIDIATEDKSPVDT
Summary of the method: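 The readout is membrane depolarisation from a cAMP-sensing CNG channel, detected with a potential dye at ex 535/em 590. Cells were HEK293-derived (endogenous PDE-IV) at 1000 cells/well, titrated up to 22.9 uM final.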

[6] = qHTS Assay for Lipid Storage Modulators (AID 1519; calls by dose curve); conditions: Drosophila S3 cells, BODIPY lipid droplet/cell ratio, laser cytometry, cells loaded with oleic acid; for activity change, negative = inhibition: at 25.7 µM (top of the series)
Summary of the method: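 Cells seeded at 5,000 per well were treated with compounds over a concentration series and loaded with oleic acid (400 uM, as added). Lipid droplet fluorescence (488 nm excitation, 500-530 nm channel) was read by laser-scanning cytometry and normalized to 20 uM Triacsin C.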

[7] = target: Ubiquitin carboxyl-terminal hydrolase 1 (Homo sapiens) (UniProt O94782); experiment: Inhibitors of USP1/UAF1: Pilot qHTS (AID 504865);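 also: rhodamine fluorescence freed from ubiquitin-rhodamine substrate followed over time; top concentration of the series differs between compounds; % is scaled to controls: 0 for no effect and ±100 for the full control effect; nearly all actives have a fitted effect of over 35% in size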
Sequence of Ubiquitin carboxyl-terminal hydrolase 1 (Homo sapiens) (O94782 whole entry, looked up): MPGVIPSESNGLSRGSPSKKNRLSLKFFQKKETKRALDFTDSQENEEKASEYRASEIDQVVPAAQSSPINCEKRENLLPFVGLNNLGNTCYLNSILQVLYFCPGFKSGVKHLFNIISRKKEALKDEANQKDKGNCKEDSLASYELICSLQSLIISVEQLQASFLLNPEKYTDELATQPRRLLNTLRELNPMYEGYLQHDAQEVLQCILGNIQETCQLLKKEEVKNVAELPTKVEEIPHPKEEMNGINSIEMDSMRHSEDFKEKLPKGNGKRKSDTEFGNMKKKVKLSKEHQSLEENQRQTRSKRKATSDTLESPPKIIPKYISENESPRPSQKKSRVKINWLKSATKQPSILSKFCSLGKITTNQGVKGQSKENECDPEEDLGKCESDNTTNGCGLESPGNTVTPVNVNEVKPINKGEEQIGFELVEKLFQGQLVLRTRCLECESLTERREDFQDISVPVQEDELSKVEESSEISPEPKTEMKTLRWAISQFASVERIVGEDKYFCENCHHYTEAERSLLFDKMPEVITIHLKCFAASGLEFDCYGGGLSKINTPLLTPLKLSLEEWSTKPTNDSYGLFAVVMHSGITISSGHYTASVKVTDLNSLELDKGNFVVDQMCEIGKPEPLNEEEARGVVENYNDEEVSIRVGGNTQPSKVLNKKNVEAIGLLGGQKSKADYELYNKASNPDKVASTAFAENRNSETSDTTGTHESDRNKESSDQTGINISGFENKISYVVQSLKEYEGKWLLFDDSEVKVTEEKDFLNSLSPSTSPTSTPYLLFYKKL
Summary of the method: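 USP1/UAF1 complex (1nM) preincubated with compound 15 min at room temperature, then Ub-Rho substrate (150nM final) added. Fluorescence read kinetically at 480/540 nm, 6 reads every 60 seconds. Buffer: 50mM HEPES pH 7.8, 0.5mM EDTA, 0.1 mg/ml BSA, 1mM TCEP, 0.01% Tween-20.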

[8] = target: Cytochrome P450 1A2 (Homo sapiens) (UniProt P05177); experiment: p450-cyp1a2 (AID 410; calls by dose curve;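 also: -100% = full effect of reference inhibitor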)
Sequence of Cytochrome P450 1A2 (Homo sapiens) (P05177 whole entry, looked up): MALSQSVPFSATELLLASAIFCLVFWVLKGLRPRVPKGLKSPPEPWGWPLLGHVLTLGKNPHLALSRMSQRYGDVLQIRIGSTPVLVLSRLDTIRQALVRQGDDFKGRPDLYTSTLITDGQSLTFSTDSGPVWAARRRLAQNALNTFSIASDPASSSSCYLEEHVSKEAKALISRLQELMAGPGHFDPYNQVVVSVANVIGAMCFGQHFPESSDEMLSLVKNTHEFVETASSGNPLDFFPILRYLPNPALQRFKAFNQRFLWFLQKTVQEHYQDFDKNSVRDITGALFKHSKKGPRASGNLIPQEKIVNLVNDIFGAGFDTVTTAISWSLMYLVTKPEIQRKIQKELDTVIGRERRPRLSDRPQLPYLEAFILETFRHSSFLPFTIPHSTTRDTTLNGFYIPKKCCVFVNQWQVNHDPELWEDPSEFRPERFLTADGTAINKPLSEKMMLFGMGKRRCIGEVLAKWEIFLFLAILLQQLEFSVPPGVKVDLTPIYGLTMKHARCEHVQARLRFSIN
Summary of the method: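 O-Demethylation of luciferin 6' methyl ether by human CYP1A2 is monitored as luciferase luminescence. Substrate sits at Km (100uM); enzyme is 20nM. Values are scaled to 57 uM furafylline as maximal inhibition.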

[9] = target: Glucocorticoid receptor (Homo sapiens) (UniProt P04150); experiment: GR-GFP Redistribution (AID 450;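 active = compounds whose dose series gives a full or clear partial fitted curve of increased nuclear translocation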; also: potency is read from the fitted curve at half-maximal effect); conditions: U2OS GR-GFP nuclear translocation, laser cytometry, 2 h
Sequence of Glucocorticoid receptor (Homo sapiens) (P04150 whole entry, looked up, the tested form may be a part): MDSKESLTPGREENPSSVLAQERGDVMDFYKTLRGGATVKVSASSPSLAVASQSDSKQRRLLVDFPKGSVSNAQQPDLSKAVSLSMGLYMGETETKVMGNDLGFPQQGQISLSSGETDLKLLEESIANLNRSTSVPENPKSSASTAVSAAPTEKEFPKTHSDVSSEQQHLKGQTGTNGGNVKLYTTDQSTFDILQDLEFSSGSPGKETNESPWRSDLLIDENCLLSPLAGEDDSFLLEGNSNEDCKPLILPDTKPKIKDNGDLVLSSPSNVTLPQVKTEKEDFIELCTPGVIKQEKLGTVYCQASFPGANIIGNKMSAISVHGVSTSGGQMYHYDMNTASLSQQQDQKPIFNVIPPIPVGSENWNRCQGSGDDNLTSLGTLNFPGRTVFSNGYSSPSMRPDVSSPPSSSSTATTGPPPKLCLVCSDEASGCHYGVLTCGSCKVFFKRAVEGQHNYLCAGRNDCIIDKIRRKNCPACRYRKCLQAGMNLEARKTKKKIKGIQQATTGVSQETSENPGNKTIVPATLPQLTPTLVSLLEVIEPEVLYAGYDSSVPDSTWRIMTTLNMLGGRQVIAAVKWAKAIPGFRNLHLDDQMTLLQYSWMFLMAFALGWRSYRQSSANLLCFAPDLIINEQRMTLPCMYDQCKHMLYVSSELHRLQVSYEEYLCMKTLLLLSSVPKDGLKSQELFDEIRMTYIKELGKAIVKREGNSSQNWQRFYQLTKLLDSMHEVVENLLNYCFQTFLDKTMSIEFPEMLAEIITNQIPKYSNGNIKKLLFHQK

[10] = target: Glucocorticoid receptor (Homo sapiens) (UniProt P04150); experiment: GR-EFC Redistribution (AID 451; calls by dose curve; also: potency is read from the fitted curve at half-maximal effect); conditions: CHO-K1 GR-EFC translocation, beta-gal luminescence, 2 h
Summary of the method: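 CHO-K1 cells stably expressing nuclear-localized β-gal enzyme acceptor and GR fused C-terminally to the enzyme donor fragment; ligand-driven nuclear translocation restores β-gal by complementation. Compounds titrated up to 46 uM final, 2 h at 37 °C; luminescence read.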

[11] = target: Luciferin 4-monooxygenase (Photinus pyralis) (UniProt P08659); experiment: Biochemical firefly luciferase enzyme assay for NPC (AID 624030);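 also: purified P. pyralis luciferase at 10 nM with luciferin and ATP substrate; 0% = DMSO and -100% = full luciferase inhibition by PTC124 control; nearly all actives have a fitted effect of over 70% in size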
Sequence of Luciferin 4-monooxygenase (Photinus pyralis) (P08659 whole entry, looked up): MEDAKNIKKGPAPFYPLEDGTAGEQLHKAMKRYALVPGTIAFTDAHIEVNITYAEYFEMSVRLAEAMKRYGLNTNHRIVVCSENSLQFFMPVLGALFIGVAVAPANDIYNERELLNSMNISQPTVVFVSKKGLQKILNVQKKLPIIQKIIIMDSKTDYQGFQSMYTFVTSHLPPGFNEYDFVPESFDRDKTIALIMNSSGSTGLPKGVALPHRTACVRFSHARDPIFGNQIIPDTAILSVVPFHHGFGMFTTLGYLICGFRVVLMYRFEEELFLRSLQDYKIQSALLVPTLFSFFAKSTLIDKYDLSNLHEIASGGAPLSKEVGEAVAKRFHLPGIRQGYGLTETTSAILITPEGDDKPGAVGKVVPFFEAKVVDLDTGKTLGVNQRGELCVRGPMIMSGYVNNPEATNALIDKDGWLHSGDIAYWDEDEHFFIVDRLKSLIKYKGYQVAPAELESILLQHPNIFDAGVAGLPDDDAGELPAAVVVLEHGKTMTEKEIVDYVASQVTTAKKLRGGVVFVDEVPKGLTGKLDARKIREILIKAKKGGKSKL
Summary of the method: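 Counter-screen for direct inhibition of the luciferase enzyme by approved-drug library compounds, run at 10 nM enzyme in 50 mM Tris acetate (final). Luminescence was read within 5 min of enzyme-buffer addition and normalized to PTC124 versus DMSO (0%).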

[12] = qHTS profiling for inhibitors of Plasmodium falciparum proliferation (AID 504749);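 also: 0% = DMSO vehicle and full inhibition = artemisinin control; nearly all actives have a fitted effect of over 60% in size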; conditions: P. falciparum in erythrocytes, SYBR Green DNA, 72 h, at 12.8 µM (top of the series)
Summary of the method: (§1)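 Quantitative HTS: compounds pinned into medium, infected erythrocytes added (0.3% parasitemia, 2.5% hematocrit), 72 h culture at 37 C under 5% CO2. Saponin/Triton lysis with SYBR Green I, overnight RT, then fluorescence read.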

ATS189 = experiment: as above; conditions: P. falciparum in erythrocytes, SYBR Green DNA, 72 h; series mostly up to 12.8 µM
Summary of the method: as §1

CP201 = experiment: as above; conditions: P. falciparum in erythrocytes, SYBR Green DNA, 72 h; series mostly up to 12.8 µM
Summary of the method: as §1

CP291 = experiment: as above; conditions: P. falciparum in erythrocytes, SYBR Green DNA, 72 h; series mostly up to 12.8 µM
Summary of the method: as §1

DFO2036 = experiment: as above; conditions: P. falciparum in erythrocytes, SYBR Green DNA, 72 h; series mostly up to 12.8 µM
Summary of the method: as §1

PC49 = experiment: as above; conditions: P. falciparum in erythrocytes, SYBR Green DNA, 72 h; series mostly up to 12.8 µM
Summary of the method: as §1

TAB113 = experiment: as above; conditions: P. falciparum in erythrocytes, SYBR Green DNA, 72 h; series mostly up to 12.8 µM
Summary of the method: as §1

[13] = target: Cytochrome P450 3A4 (Homo sapiens) (UniProt P08684); experiment: qHTS Assay for Activators of Cytochrome P450 3A4 (AID 885); also: nearly all actives have a fitted effect of over 65% in size
Sequence of Cytochrome P450 3A4 (Homo sapiens) (P08684 whole entry, looked up): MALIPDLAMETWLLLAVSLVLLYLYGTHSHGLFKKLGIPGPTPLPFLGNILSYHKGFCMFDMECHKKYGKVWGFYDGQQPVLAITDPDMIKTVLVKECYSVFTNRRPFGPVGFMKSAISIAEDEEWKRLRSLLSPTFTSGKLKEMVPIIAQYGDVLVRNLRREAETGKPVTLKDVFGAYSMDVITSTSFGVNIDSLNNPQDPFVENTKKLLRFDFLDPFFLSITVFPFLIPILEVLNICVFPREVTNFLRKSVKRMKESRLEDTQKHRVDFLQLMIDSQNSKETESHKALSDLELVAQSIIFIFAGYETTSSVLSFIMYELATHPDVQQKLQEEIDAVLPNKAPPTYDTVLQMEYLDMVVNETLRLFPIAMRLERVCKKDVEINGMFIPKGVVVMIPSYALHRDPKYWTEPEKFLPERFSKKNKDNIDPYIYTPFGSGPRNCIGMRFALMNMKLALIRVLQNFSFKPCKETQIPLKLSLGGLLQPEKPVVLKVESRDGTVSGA
Summary of the method: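 Activators are scored by enhanced luminescence from CYP3A4 conversion of luciferin-PPXE (25uM, equal to KM) to luciferin, after 60 min at RT with an NADPH-regenerating system.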

[14] = measured here: cell count channel max response
[15] = measured here: lipid channel max response
[16] = at 7.69 µM (top of the series) unless noted

CC1=C(C(=O)O)N2C(=O)[C@@H](NC(=O)[C@@H](N)c3ccccc3)[C@@H]2SC1
-0.484%: max response [6, 15]
0.948%: max response [6, 14]
inactive: activity change, negative = inhibition ([1]; at 17.2 µM (top of the series)) 16.3% | activity change, negative = inhibition ([1]; at 38 µM (top of the series)) 11% | activity change, negative = inhibition ([2]; at 17.2 µM (top of the series)) -9.84% | activity change, negative = inhibition ([2]; at 38 µM (top of the series)) -0.753% | activity, negative = inhibition ([3]; at 17.2 µM (top of the series)) 10.2% | activity, negative = inhibition ([3]; at 38 µM (top of the series)) 30.7% | Potency [4] | Potency [5] | activity change, negative = inhibition [6] -1.09% | Potency [7]

C[n+]1ccccc1/C=N\O
-5.77%: max response [6, 14]
-7.21%: max response [6, 15]
inactive: activity change, negative = inhibition [1, 16] 1.66% [at 17.2 µM] | Potency [8] | activity change, negative = inhibition [2, 16] 3.73% [at 17.2 µM] | activity, negative = inhibition [3, 16] 2.75% [at 17.2 µM] | Potency [9] > 20.6 µM | Potency [10] > 20.6 µM | Potency [4] | Potency [5] | activity change, negative = inhibition [6] -1.41% | outcome [11] | activity, negative = inhibition ([12]; parasite line A) 14% | activity, negative = inhibition ([12]; parasite line B) 8.58% | Potency (ATS189) | Potency (CP201) | Potency (CP291) | Potency (DFO2036) | Potency (PC49) | Potency (TAB113)

C[C@@H](CN(C)C)CN1c2ccccc2CCc2ccccc21
-11.8%: max response [6, 14]
inactive: Potency [8] | activity, negative = inhibition ([3]; at 17.2 µM (top of the series)) 1.59% | activity, negative = inhibition ([3]; at 38 µM (top of the series)) -7% | Potency [4] | Potency [5] | Potency [13] | activity change, negative = inhibition [6] -5.99% | Potency [7] | outcome [11] | activity, negative = inhibition ([12]; parasite line A) -6.2% | Potency (ATS189) | Potency (CP201) | Potency (CP291) | Potency (DFO2036) | Potency (PC49) | Potency (TAB113)
active: activity change, negative = inhibition ([1]; at 17.2 µM (top of the series)) 77.9% [activator] | activity change, negative = inhibition ([1]; at 38 µM (top of the series)) 90.9% [activator]
-16.4%: max response [6, 15]

CC1(C)O[C@@H]2C[C@H]3[C@H]4C[C@H](F)C5=CC(=O)C=C[C@@]5(C)[C@@H]4[C@H](O)C[C@]3(C)[C@]2(C(=O)CO)O1
-24%: max response [6, 14]
-28.6%: max response [6, 15]
inactive: activity change, negative = inhibition [1, 16] 21.4% [at 17.2 µM] | Potency [8] | activity change, negative = inhibition [2, 16] -5.12% [at 17.2 µM] | activity, negative = inhibition [3, 16] -5.69% [at 17.2 µM] | Potency [5] | Potency [13] | activity change, negative = inhibition [6] -4.94% | Potency [7] | outcome [11] | activity, negative = inhibition ([12]; parasite line A) -1.94% | activity, negative = inhibition ([12]; parasite line B) 13.2% | Potency (ATS189) | Potency (CP201) | Potency (CP291) | Potency (DFO2036) | Potency (PC49) | Potency (TAB113)
active: Potency [9] 0.00395 µM | Potency [10] 0.00485 µM

Source: PubChem BioAssay (NCATS)
